# Source: PubChem BioAssay AID651814 (National Center for Advancing Translational Sciences (NCATS), 2012)
# The campaign covered roughly 2,100 compounds. About 590 (28%) were called active. Not shown: some 42% with an inconclusive outcome. This is one part of the list. Values without a mark were called inactive. The call rests on the fitted dose curve; in most records, active means well fitted inhibition curve with a large enough effect; inconclusive means small, poorly fitted or top-dose-only effect; inactive means flat fitted curve, though single readings scatter.
# Target: DNA dC->dU-editing enzyme APOBEC-3F (Homo sapiens) (UniProt Q8IUX4)
# Sequence (Q8IUX4 whole entry, looked up): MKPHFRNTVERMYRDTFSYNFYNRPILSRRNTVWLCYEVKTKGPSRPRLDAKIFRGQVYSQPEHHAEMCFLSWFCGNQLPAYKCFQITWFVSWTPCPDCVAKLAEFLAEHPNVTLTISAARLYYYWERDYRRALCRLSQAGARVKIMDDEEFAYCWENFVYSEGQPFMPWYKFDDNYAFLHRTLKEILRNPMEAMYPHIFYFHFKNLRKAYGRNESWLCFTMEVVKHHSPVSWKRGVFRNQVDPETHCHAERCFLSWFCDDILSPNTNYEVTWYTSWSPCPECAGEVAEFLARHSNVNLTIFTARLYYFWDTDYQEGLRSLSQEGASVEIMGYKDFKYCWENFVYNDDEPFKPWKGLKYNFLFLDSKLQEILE
# Assay: qHTS for inhibitors of Vif-A3F interactions: Cherry picks; further: nearly all actives have a fitted effect of over 70% in size;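 on max response: % of control where 0% means no effect; active compounds raise eYFP fluorescence by blocking Vif-driven A3F loss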
# Conditions: HeLa A3F-eYFP + Vif (tagged APOBEC3F with the HIV-1 protein that degrades it), eYFP fluorescence, 24 h
# Text: The recent discovery and characterization of host restriction factors, which provide a potent defense to invading retroviruses, has provided new targets for antiviral drug development. APOBEC3G (A3G) and APOBEC3F (A3F) are potent cytidine deaminases that block HIV-1 replication; HIV-1 expresses the Vif protein, which counteracts A3G and A3F by binding to them and inducing their proteasomal degradation. The Vif-A3G and Vif-A3F interactions provide two potential targets for development of small molecules which can interfere with the ability of Vif to degrade A3G or A3F. […] To identify inhibitors that can interfere with Vif mediated degradation of A3G and A3F, we have developed Hela cell lines that stably express A3G or A3F tagged with eYFP at the C-terminal end (A3G-eYFP or A3F-eYFP, respectively) and Vif. In the absence of an inhibitor, Vif induces degradation of A3G-eYFP and A3F-eYFP, and the cells are not fluorescent. In the presence of an inhibitor, it is expected that Vif will be unable to degrade A3G-eYFP and/or A3F-eYFP, resulting in an increase in yellow fluorescence. In this assay, Vif A3F was screened against the cherry picks ordered from the MLSMR. NIH Chemical Genomics Center [NCGC] NIH Molecular Libraries Probe Centers Network [MLPCN] MLPCN Grant: MH093245 Assay Submitter (PI): Vinay Pathak, National Cancer Institute
# A3F-Vif cells were harvested from T225 flask and resuspended in phenol free OPTI-MEM medium with 5% FBS. Then 5 uL of 140,000 cells/mL resuspended cells was dispensed into each well of low base Aurora COC 1,536-well plates (black walled, clear bottom) using a Multidrop Combi dispenser. After overnight culture at 37 deg C with 5% CO2, a total of 23 nL of compounds at 5 selected concentrations from the NPC or positive control (2 mM stock of MG132) in DMSO was transferred to each well of the assay plate using a pintool (Kalypsys, San Diego, CA), and the plates were further incubated at 37 deg C with 5% CO2 for 24 hours. After that, the plates were measured on Acumen Explorer (TTP Lab Tech). The fluorescence was detected by 488 nm/Ex and […].
# Potency means the concentration at half of the fitted maximal effect.
SMILES,Potency,max response [%]
COc1ccc(/C=C/C=C2\NC(=S)NC2=O)cc1,–,-26
C=CCN1C(=O)/C(=C2/Sc3ccc(OC)cc3N2CC)SC1=S,9.2 µM (active),–
Cc1ccc(-n2nc3c(SCCN4CCOCC4)nnc(C)c3c2C)cc1,–,-16.8
CCN(CC)c1ccc2cc(-c3nc4sc5c(c4c(=O)[nH]3)CCC(C(C)(C)C)C5)c(=O)oc2c1 (centres undefined),–,13.2
CCOC(=O)c1sc(NC(=S)NC(=O)c2ccco2)nc1C,–,0.261
C=C(/C=C/c1ccc(N(C)C)cc1)c1nc2ccccc2s1,14.6 µM (active),–
COc1cccc(Nc2nc(Nc3ccc(Cl)c(C(=O)O)c3)nc(C)c2[N+](=O)[O-])c1,–,-16.3
Cc1cc(C)cc(NC(=O)/C=C/c2ccc([N+](=O)[O-])s2)c1,10.3 µM (active),–
c1ccc(-c2cnn3c(-c4ccccc4)c(-c4ccccc4)nc3n2)cc1,1.84 µM (active),–
O=C(CSc1n[nH]c(-c2ccccn2)n1)Nc1ccc(Cl)cc1,–,0.972
Cc1ccc(N2C(=O)c3cccc4c(N5CCN(C)CC5)ccc(c34)C2=O)c2cccnc12,17.7 µM (active),–
CN(NC(=O)c1ccccc1)c1nc2ccccc2nc1C(F)(F)F,–,-29.3
CCN1CCc2c(sc(-n3cccc3)c2C(C)NC(=O)Nc2ccc(C(=O)OC)cc2)C1 (centres undefined),–,0.47
COC(=O)c1ccc(NC(=O)CC2Nc3cc(C)c(C)cc3NC2=O)cc1 (centres undefined),6.51 µM (active),–
Cc1sc(-c2cc3c([nH]c2=O)CC(c2ccccc2)CC3=O)nc1-c1ccc(Cl)cc1 (centres undefined),1.84 µM (active),–
Cc1ccnc(N/C=C(\C#N)c2nc(-c3cccc(Br)c3)cs2)c1,11.2 µM (active),–
CCN(CC)c1nc(C)c(C(=S)Nc2cc([N+](=O)[O-])ccc2Cl)s1,–,-3.83
O=C(NC1CC1)c1cccc2c1C(=O)c1ccc(N3CCC(Cc4ccccc4)CC3)cc1S2(=O)=O,20.6 µM (active),–
COc1ccc2c(c1)c(/C=C/c1cc[n+](C)cc1)cn2C,2.23 µM (active),–
CC(=O)Oc1cccc(N2C(=O)c3cccc4c([N+](=O)[O-])ccc(c34)C2=O)c1,14 µM (active),–
CN(C)c1ccc(/C=C/c2nccc3ccccc23)cc1,18.4 µM (active),–
COc1ccccc1/C=C/C=N/n1c(-c2ccc(C)cc2)n[nH]c1=S,–,-22
CC(C)(C)c1ccc(C(=O)C[n+]2cccc3cc(Cl)ccc32)cc1,20.6 µM (active),–

SMILES,Potency,max response [%]
COc1cc2nc(SCC(=O)NCc3ccco3)n(Cc3ccc(Cl)cc3)c(=O)c2cc1OC,8.2 µM (active),–
COc1ccc(C(=O)C[n+]2cccc3cc(Cl)ccc32)cc1,18.4 µM (active),–
Cc1ccc(-n2c(=O)c3ccc(C(=O)NCc4ccccc4Cl)cc3n(CC(=O)Nc3cccc(Cl)c3)c2=O)cc1,–,-26
C=CCN=c1scc(-c2ccc(F)cc2)n1/N=C/c1ccccn1,–,5.22
CN(C)c1ccc(/C=C2/C[N+](C)(C)C/C(=C/c3ccc(N(C)C)cc3)C2=O)cc1,2.59 µM (active),–
CCC(=O)NC(=S)Nc1cccc(Cl)c1N1CCCC1,–,-0.93
CC(=O)c1cc(NC(=O)c2ccc(C)cc2)c(=O)oc1/C=C/N(C)C,20.6 µM (active),–
COc1ccc(NC(=O)c2oc3ccc(S(=O)(=O)N4CCOCC4)cc3c2C)cc1,–,-0.455
CCOC(=O)Cn1c(=O)c(-c2cc(Br)ccc2N)nc2ccccc21,8.2 µM (active),–
CCOc1ccc(CCNC(=O)c2ccc(Cn3c(=O)c4cccn4c4cccnc43)cc2)cc1,16.4 µM (active),–
CCOC1=C2CN(S(=O)(=O)c3ccc(C)cc3)[C@H](c3cccc4ccccc34)C[C@H]2C(C#N)(C#N)C(C#N)(C#N)C1,–,-5.21
CCOC(=O)C1=C(C)N=c2sc(=Cc3cc(Cl)c(OCC(=O)O)c(Cl)c3)c(=O)n2C1c1cccc(OC)c1 (centres undefined),19.8 µM (active),–
CC[N+](C)(C(=O)O)/C(=C\c1ccccc1)c1ccnc2ccccc12 (centres undefined),20.6 µM (active),–
CCOc1ccc(Cn2c3ccc(OC)cc3c3nc4ccccc4nc32)cc1,8.2 µM (active),–
CCc1ccc(-c2cc(C(F)(F)F)n3nc(C(=O)Nc4cnn(Cc5ccc(C)cc5)c4)cc3n2)s1,14.6 µM (active),–
CC(=O)Nc1ccc2c(c1)Cc1ccc(Cl)cc1-2,–,-9.88
COC(=O)c1sc2cc([N+](=O)[O-])cc(SCC(C)C)c2c1N,13 µM (active),–
CN(C)c1ccc(/C=C/C(=O)c2c(O)c3ccccc3oc2=O)cc1,1.46 µM (active),–
COc1cc(N2CCCC2)c(OC)cc1/C=C(/C#N)c1ccc(F)cc1,20.6 µM (active),–
O=C(O)c1cccc(-c2ccc(/C=N/Nc3ccc([N+](=O)[O-])cc3)o2)c1,18.4 µM (active),–
CCOc1ccc(N/C=C/C(=O)c2cc(OC)c(OC)c(OC)c2)cc1,–,-29.8
O=C1[C@@H]2[C@@H](CN3CN(c4ccccc4)N=C(c4ccccc4)[C@@]23c2ccccc2)C(=O)N1c1ccccc1,–,-0.723
CS(=O)(=O)Nc1cccc(C2=NN(S(C)(=O)=O)C(c3ccc4c(c3)OCO4)C2)c1 (centres undefined),–,-28.5

SMILES,Potency,max response [%]
CCCN1CCc2c(sc(NC(=O)c3ccc(S(=O)(=O)N(C)c4ccccc4)cc3)c2C(N)=O)C1,20.6 µM (active),–
CCn1c(SCC(=O)N/N=C/c2ccc(C)s2)nc2ccccc21,–,-29.4
Cc1ccc2nc(/C(C#N)=C\c3ccc([N+](=O)[O-])o3)[nH]c2c1,3.26 µM (active),–
COc1ccccc1N=C1NC(=O)/C(=C/c2ccc(N(C)C)cc2)S1,4.11 µM (active),–
CCCN1C(=O)C(Cc2nc3ccccc3c(=O)n2CC)c2cc(Br)ccc21 (centres undefined),–,-0.982
COC(=O)C1=C(Nc2ccc(C)cc2)C=C(C)C(C(=O)OC)C1c1cccc(OC)c1 (centres undefined),–,-20.5
Cc1cc(N2CCCC2)ccc1/C=C1\NC(=S)N(C)C1=O,1.84 µM (active),–
Cc1ccc(CNC(=O)c2cccc3c2C(=O)c2ccc(N4CCC(C)CC4)cc2S3(=O)=O)cc1,16.4 µM (active),–
CC(=O)Nc1cccc(-c2ccnc3c2CC(C)(C(=O)Nc2cccc(C(C)=O)c2)O3)c1 (centres undefined),–,-22.1
CN(C)C=Nc1c(Br)cc(Br)c2nonc12,14.6 µM (active),–
CCCOc1ccc(C(=O)Nc2cccc(NC(=O)c3ccc(Cl)cc3Cl)c2)cc1,16.4 µM (active),–
COc1cc(CNCCSc2nnnn2C)ccc1OCc1c(F)cccc1Cl,–,-4.2
COc1cc(/C=C/C(C)=NNc2ccccc2)ccc1O,–,-28.1
CCOc1ccccc1OCC(=O)N/N=C(\C)Cc1ccc(OC)cc1,–,-18.5
COc1ccc(C(=O)NC(=S)NCc2cccnc2)cc1Cl,–,-3.18
NN=C1c2ccccc2C(=O)C1C(=O)C(c1ccccc1)c1ccccc1 (centres undefined),7.9 µM (active),–
CCCn1c(C2CCCN2c2nc(-c3cccc(Br)c3)cs2)nc2ccccc21 (centres undefined),–,2.76
CCCCCCNc1ccc(/C=C/c2ccnc3ccccc23)cc1,18.4 µM (active),–
COc1ccccc1/C=N/NC(=S)Nc1cccnc1,–,-4.95
CCN(CC)c1ccc(/C=C2\C(=N)N3N=C(CC(=O)N4CCOCC4)SC3=NC2=O)cc1,0.396 µM (active),–
Nc1c(C(=O)c2ccccc2)sc2snc(SCC(=O)c3ccccc3)c12,17.7 µM (active),–
Cc1ccc(Nc2nc(-c3cccnc3)nc3ccccc23)cc1,–,-12.4
CN1/C(=C\C=C2/SC(=S)NC2=O)C(C)(C)c2ccccc21,4.44 µM (active),–

SMILES,Potency,max response [%]
CCN1/C(=C\C=C(C(C)=O)C(C)=O)Sc2ccccc21,18.4 µM (active),–
COc1ccc(C)cc1NCc1cc(=O)oc2cc(-c3ccccc3)c(O)cc12,–,-18.7
COc1ccc(NC(=O)c2ccc(NC(=O)C(C)C)cc2)c([N+](=O)[O-])c1,–,-19.6
O=C(O)c1cc(-c2ccc(/C=C3/SC(=S)N(Cc4ccccc4)C3=O)o2)ccc1Cl,13 µM (active),–
COc1cc(OC)cc(C(=O)Nc2ccc(N3CCN(C(=O)c4cccs4)CC3)cc2)c1,–,-11.5
Cc1cc(C)n(S(=O)(=O)/C=C/c2ccccc2)n1,–,-7.92
CCN1C(=O)/C(=C/C=C2\N(CC)c3cc(S(=O)(=O)N(C)C)ccc3N2c2ccccc2)SC1=S,–,-29.7
Cc1cccn2c(=O)c3cc(C#N)c(=NC(=O)c4cccs4)n(CCCOC(C)C)c3nc12,–,-23.5
Cc1sc2ncnc(SCC(=O)NC(C)(C)C)c2c1C,–,0.663
S=C(NC1CCCCC1)N(CCc1ccccc1)CCc1ccccc1,–,-2.16
COc1ccc2c(n1)Sc1nc3ccccc3nc1N2,4.11 µM (active),–
CCOC(=O)c1c(-c2ccc(OC)cc2)csc1/N=C/C1=C(O)CCCC1=O,–,-6.09
C=CCN1C(=O)/C(=C2/Sc3ccc(OC)cc3N2C)SC1=Nc1cccc(O)c1,20.6 µM (active),–
Cc1cccc(CN2C(=O)N/C(=C/c3ccc(C)s3)C2=O)c1,9.94 µM (active),–
Fc1ccc(-c2cnn3c(-c4cccs4)ccnc23)cc1,4.98 µM (active),–
CCS(=O)(=O)N1CCc2cc(C(=O)N3CCN(c4cccc(C(F)(F)F)c4)CC3)ccc21,–,-12.8
c1ccc(N=NC2=NN(c3ccccc3)CS2)cc1,–,0.337
O=C(N/N=C/c1ccc([N+](=O)[O-])o1)c1sc2ccccc2c1Cl,8.2 µM (active),–
CCOC(=O)Cc1csc(NC(=O)c2sc3nc4c(C)cc(C)cc4cc3c2N)n1,20.6 µM (active),–
Cn1cc(/C=C/c2ccnc3ccccc23)c2ccccc21,23.1 µM (active),–
